From PubChem
Only a selection was taken, and hits are over-represented in it overall.
Tgondii IFNg – T. gondii growth inhibition with IFN-gamma, primary screen, cell-based | Toxoplasma gondii growth in IFN-gamma-treated host cells; stronger effect = lower value | AID 1259416, 2018 | hit rate 3.8% among 69,000 | activity change, negative = inhibition, % (concentration not given with the values); in the data active = activity change below about -70%, passing the limit was not always enough;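 also: host cells are HeLa cells infected with Toxoplasma gondii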
Starred values were filed as active, the others as inactive; i = inactive.

SMILES | Tgondii IFNg
CC(C)c1noc(CCC(=O)Nc2ccc(N3CCCC3)c3nonc23)n1 | 3
Cc1onc(-c2ccccc2)c1C(=O)Nc1cccnc1 | 23
O=Cc1ccc(N2CCCCC2)cc1 | -3
O=C(Nc1csc(-c2ccc(Cl)cc2)c1)c1cccnc1Oc1ccc(Cl)cc1 | 70
COc1ccc(Cl)cc1NC(=O)Nc1ccccc1 | -83*
CC1CCCCN1CCNC(=O)c1csc(-c2ccc(N3CCCC3)nc2)n1 (stereo not given) | -46
CC(C)c1ccc2c(c1)C(N1CCN(CCO)CC1)Cc1ccc(F)cc1S2 (stereo not given) | -66
COc1ccc(CC(=O)N2CCc3ncnc(NC4CC4)c3CC2)cc1 | -69
COc1cc(S(=O)(=O)NCCc2ccccc2)ccc1-n1cnnn1 | -23
COC(=O)C(NC1CCN(C(=O)c2ccccc2)CC1)c1cccc(C)c1 (stereo not given) | 5
FC(F)(F)Oc1ccc(Nc2n[nH]c(=S)s2)cc1 | -92*
O=C(c1ccco1)N1CC[C@@H]2C[C@H](c3nc(C4CC4)cs3)O[C@H]2C1 | 18
O=C(CC1CC1)NCc1cc(=O)n2c(n1)CNCCC2 | 73
COc1ccc(NC(=O)c2cncc(NS(=O)(=O)c3ccc(Br)cc3)c2)cc1 | 24
Cc1noc(C)c1CC(=O)Nc1ccccc1Oc1ccc(F)cc1 | 54
C=C1SC(=Nc2ccccc2Cl)N(C(=O)c2sc3ccccc3c2Cl)C1(C)C | -28
Cc1nnc(NC(=O)C2CC(=O)N(CCc3c[nH]c4ccc(Cl)cc34)C2)s1 (stereo not given) | 45
COC(=O)c1c(NCc2ccccc2OC)c2cccc(Cl)c2[nH]c1=O | -4
Cc1nc(C(=O)N2CCCC3(CCN(C)C3=O)CC2)cs1 (stereo not given) | -12
Cc1ccc(-c2nc(CN3CCN(C(=O)Nc4ccccc4)CC3)c(C)o2)cc1 | 0
C=CCOCc1nnn2c1CN(Cc1c(C)noc1C)CCC2 | -3
COc1ccc(Cc2nn3c(C(=O)c4cccs4)nn(-c4ccccc4)c3nc2=O)cc1 | -94*
COCCC1COC2(CCN(Cc3nccn3C)CC2)C1 (stereo not given) | 24
Cn1nc2c(c1C(=O)Nc1ccc(N3CCCCC3)c(F)c1)CCCC2 | -95*
CC(C)C1C(=O)N(C)CCN1Cc1ccc(C(=O)Nc2cnn(C)c2)cc1 (stereo not given) | 5
SMILES | Tgondii IFNg
Cc1nc2cc(-c3ccccc3)sc2c(=O)n1N | -107*
COC(=O)c1c(NCc2ccccc2)c2cccc(Cl)c2[nH]c1=O | -55
CCN(Cc1noc(C)n1)C(=O)c1cc2n(n1)CCN(C(C)=O)C2 | 0
O=C(Nc1ccc(S(=O)(=O)Nc2ccccn2)cc1)c1ccc(Cl)c(Cl)c1 | -3
O=C(O)c1ccc2nc3c(nc2c1)-c1cccc2cccc-3c12 | -110*
Cc1cccc2cc(C#N)c(SCC(=O)N3CCCc4ccccc43)nc12 | -38
C[C@H](CO)N1C[C@H](C)[C@@H](CN(C)C(=O)C2CCCCC2)OCCCC[C@H](C)Oc2ccc(NS(=O)(=O)c3ccccc3)cc2C1=O | -78*
COc1ccc2[nH]c(C)c(C(=O)NCc3cc(Cl)c4c(c3)OCCCO4)c2c1 | -85*
Cn1cnc([N+](=O)[O-])c1Sc1ncnc2nc[nH]c12 | -86*
COc1cccc(Nc2nc(-c3nnc(-c4ccc(C)cc4)o3)nc3ccccc23)c1 | 95
COc1cc(C(=O)NCCCCCC(=O)O)cc(OC)c1OC | 5
Cc1nc(-c2ccccn2)nc(N2CCN(CCO)CC2)c1Cl | -14
COC(=O)c1c(C)nc2n(Cc3ccccc3)c3ccccc3n12 | -84*
Cc1cccn2cc(C(=O)N3CCC(c4nc(-c5ccc(F)cc5)c(C(N)=O)[nH]4)CC3)nc12 | -30
CCn1c(C2CCCN(C(=O)c3ccc4c(c3)nnn4C)C2)nn(C)c1=O (stereo not given) | 3
Cc1ccc(N2C(=O)CC(Sc3ccccn3)C2=O)cc1 (stereo not given) | -11
COCCN(CCOC)C(=O)c1cc2c(c3ccccc3n2C(C)C)n1-c1ncccn1 | 7
COc1ccc(C)cc1NC(=O)N1CCC2(CC1)NC(=O)c1ccccc1N2C | 39
Fc1ccc(-c2nc3n(c2-c2ccncc2)CCS3)cc1 | -78*
COc1cc(C(=O)N2CCc3c([nH]c4ccccc34)C2c2ccc(SC)cc2)cc(OC)c1OC (stereo not given) | -60
COCC1C(=O)N(CC2CC2)CC12CCN(C(=O)N1CCCC1)CC2 (stereo not given) | -4
CC(C)N(C(=O)Cn1c(C(F)F)cc2cccnc21)C(C)C | 248
COc1ccc(-n2c(=O)c(C(=O)Nc3cccc(F)c3)c(O)c3cccnc32)cc1 | 29
